Test results as given in PubChem BioAssay (NCI).
About 79,000 compounds went through this panel and 15% of them were active in at least one assay; those are over-represented in the sample as a whole. The source made the active and inactive calls. No stated cut-off is given here; in the data, active means growth inhibition above about 70%; inactive means the rest.

Assay: NCI Yeast Anticancer Drug Screen. Data for the CLN2oe strain (AID 163);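 further: 0% = growth of vehicle-only control cultures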
Details: S. cerevisiae CLN2oe strain, at 3.7 µM, active compounds read high
Procedure, shortened: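 Compound-treated yeast; growth vs vehicle ctrl = % inhibition. Genetically altered strain (cell-cycle control).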

Row | Compound | growth inhibition
1 | S=C(S)NN1CCOCC1 | 31% (inactive)
2 | COc1cc2c3c(cccc3c1)C(=O)N(CCN(C)C)C2=O | 13% (inactive)
3 | COC(=O)C1=C(C)NC(C)=C(C(=O)OCCCN2CCC(c3ccccc3)(c3ccccc3)CC2)C1c1cccc([N+](=O)[O-])c1 (stereo not given) | 21% (inactive)
4 | c1ccc2c(c1)Oc1cccc3cccc-2c13 | 16% (inactive)
5 | CN(C)CCOc1ccc2c(c1)C/C(=C/c1ncc([N+](=O)[O-])n1C)C2=O | 35% (inactive)
6 | Cc1ccc(CCC2=CCCc3c2ccc2ccccc32)cc1 | -2% (inactive)
7 | CNC(=O)OCc1c(COC(=O)NC)c(-c2ccc(Cl)c(Cl)c2)n2c1CCC2 | -13% (inactive)
8 | Clc1ccccc1C1OC1c1ccccc1Cl (stereo not given) | 7% (inactive)
9 | O=[N+]([O-])c1cc(CCl)ccc1CCl | 15% (inactive)
10 | O=C1C=CC(=O)c2c(O)c(Nc3ccc(OC(F)(F)F)cc3)c(Cl)c(O)c21 | 0% (inactive)
11 | S=c1[nH]nc(Nc2ccc(Cl)cc2)s1 | -7% (inactive)
12 | Cn1ccnc1Oc1ccc(Cl)cc1 | -3% (inactive)
13 | BrCc1cccc2ccc3cccc(CBr)c3c12 | 0% (inactive)
14 | O=C1c2ccccc2-c2nc3ccccc3nc21 | -18% (inactive)
15 | CCCCCCCCCCCCCCCCCCNC | 19% (inactive)
16 | Oc1ccc(NCn2c(=S)sc3ccccc32)cc1 | -13% (inactive)
17 | O=C1C2CC[C@@H]3C(=O)C(Cl)(Cl)[C@@H]3CCC2C1(Cl)Cl (stereo not given in full) | 0% (inactive)
18 | CC[n+]1ccc2c(C)c3[nH]c4ccc(O)cc4c3c(C)c2c1 | 17% (inactive)
19 | Cc1ccc(-n2cc(-c3ccc(Cl)cc3)c(C#N)c2N)cc1 | -13% (inactive)
20 | CC(=O)[O][Bi]([c]1ccccc1)[c]1ccccc1 | 16% (inactive)

Row | Compound | growth inhibition
21 | CC1=C(SCCO)C(=O)c2ccccc2C1=O | -5% (inactive)
22 | C/C(=N\O)C1CC2C=C(C#N)C1N(Cc1ccccc1)C2 (stereo not given) | -14% (inactive)
23 | CC(Br)C(=O)c1ccc2cc(Br)c3ccccc3c2c1 (stereo not given) | -2% (inactive)
24 | Nc1nc(-c2cccnc2)cc(-c2cc(-c3cccnc3)nc(N)n2)n1 | 2% (inactive)
25 | CC(C)=CC(=O)O[C@@H]1CC(C)(C)CC2C3=CCC4[C@]56CC[C@](O)(OC5)C(C)(C)C6CC[C@@]4(C)C3(C)CC[C@]21C(=O)O (stereo not given in full) | 54% (inactive)
26 | CCC(C)COC(=O)c1ccc(N=Cc2ccc(C=Nc3ccc(C(=O)OCC(C)CC)cc3)cc2)cc1 (stereo not given) | 0% (inactive)
27 | Oc1cccc2c(Cl)ccnc12 | 96% (active)
28 | O=C(O)c1cccc(-c2c3ccc(=O)cc-3oc3cc(O)ccc23)c1 | -13% (inactive)
29 | CN(CCc1ccccn1)c1ccc2c(c1)Cc1ccccc1-2 | -16% (inactive)
30 | Cc1cc(S(=O)(=O)/N=C(/NN)NNc2cccc(C(F)(F)F)n2)c(S)cc1Cl | 1% (inactive)
31 | O=C1C2C(C(=O)N1c1ccc(OCc3ccccc3)cc1)C1c3ccccc3C2C2CCCCN21 (stereo not given) | -10% (inactive)
32 | Nc1ccccc1CC(O)C(=O)O (stereo not given) | 9% (inactive)
33 | O=C(O)C1CCCCC1c1c2ccc(=O)c(O)c-2oc2c(O)c(O)ccc12 (stereo not given) | 28% (inactive)
34 | Cc1ccc2ccc(O)cc2c1 | -13% (inactive)
35 | O=C1C(=O)c2ccccc2C=C1[N+](=O)[O-] | 3% (inactive)
36 | COC(=O)c1ccc(NCC2=CC(=O)C=CC2=O)cc1O | 33% (inactive)
37 | C(CCSC1=NCCN1)CSC1=NCCN1 (tested in a mixture with another compound) | 6% (inactive)
38 | N#Cc1c(N)[nH]c2ccc(Sc3ccccc3)cc12 | -22% (inactive)
39 | CCNc1nnc(CSc2nc(-c3ccccc3)c(-c3ccccc3)[nH]2)s1 | -7% (inactive)
40 | CC[C@@]1(O)C(=O)OCc2c1cc1n(c2=O)Cc2cc3c(N)cccc3nc2-1 | 23% (inactive)

Same assay, conditions: S. cerevisiae CLN2oe strain, at 11.0 µM, active compounds read high

Row | Compound | growth inhibition
41 | S=C(S)NN1CCOCC1 | 29% (inactive)
42 | COc1cc2c3c(cccc3c1)C(=O)N(CCN(C)C)C2=O | 25% (inactive)
43 | COC(=O)C1=C(C)NC(C)=C(C(=O)OCCCN2CCC(c3ccccc3)(c3ccccc3)CC2)C1c1cccc([N+](=O)[O-])c1 (stereo not given) | 96% (active)
44 | c1ccc2c(c1)Oc1cccc3cccc-2c13 | 8% (inactive)
45 | CN(C)CCOc1ccc2c(c1)C/C(=C/c1ncc([N+](=O)[O-])n1C)C2=O | 31% (inactive)
46 | Cc1ccc(CCC2=CCCc3c2ccc2ccccc32)cc1 | -9% (inactive)
47 | CNC(=O)OCc1c(COC(=O)NC)c(-c2ccc(Cl)c(Cl)c2)n2c1CCC2 | -13% (inactive)
48 | Clc1ccccc1C1OC1c1ccccc1Cl (stereo not given) | -1% (inactive)
49 | O=[N+]([O-])c1cc(CCl)ccc1CCl | 48% (inactive)
50 | O=C1C=CC(=O)c2c(O)c(Nc3ccc(OC(F)(F)F)cc3)c(Cl)c(O)c21 | -5% (inactive)
51 | S=c1[nH]nc(Nc2ccc(Cl)cc2)s1 | -13% (inactive)
52 | Cn1ccnc1Oc1ccc(Cl)cc1 | -2% (inactive)
53 | BrCc1cccc2ccc3cccc(CBr)c3c12 | -3% (inactive)
54 | O=C1c2ccccc2-c2nc3ccccc3nc21 | -39% (inactive)
55 | CCCCCCCCCCCCCCCCCCNC | 2% (inactive)
56 | Oc1ccc(NCn2c(=S)sc3ccccc32)cc1 | -32% (inactive)
57 | O=C1C2CC[C@@H]3C(=O)C(Cl)(Cl)[C@@H]3CCC2C1(Cl)Cl (stereo not given in full) | 5% (inactive)
58 | CC[n+]1ccc2c(C)c3[nH]c4ccc(O)cc4c3c(C)c2c1 | 36% (inactive)
59 | Cc1ccc(-n2cc(-c3ccc(Cl)cc3)c(C#N)c2N)cc1 | -12% (inactive)
60 | CC(=O)[O][Bi]([c]1ccccc1)[c]1ccccc1 | 31% (inactive)

Row | Compound | growth inhibition
61 | CC1=C(SCCO)C(=O)c2ccccc2C1=O | -2% (inactive)
62 | C/C(=N\O)C1CC2C=C(C#N)C1N(Cc1ccccc1)C2 (stereo not given) | -7% (inactive)
63 | CC(Br)C(=O)c1ccc2cc(Br)c3ccccc3c2c1 (stereo not given) | -7% (inactive)
64 | Nc1nc(-c2cccnc2)cc(-c2cc(-c3cccnc3)nc(N)n2)n1 | 2% (inactive)
65 | CC(C)=CC(=O)O[C@@H]1CC(C)(C)CC2C3=CCC4[C@]56CC[C@](O)(OC5)C(C)(C)C6CC[C@@]4(C)C3(C)CC[C@]21C(=O)O (stereo not given in full) | 85% (active)
66 | CCC(C)COC(=O)c1ccc(N=Cc2ccc(C=Nc3ccc(C(=O)OCC(C)CC)cc3)cc2)cc1 (stereo not given) | 6% (inactive)
67 | Oc1cccc2c(Cl)ccnc12 | 97% (active)
68 | O=C(O)c1cccc(-c2c3ccc(=O)cc-3oc3cc(O)ccc23)c1 | -4% (inactive)
69 | CN(CCc1ccccn1)c1ccc2c(c1)Cc1ccccc1-2 | -11% (inactive)
70 | Cc1cc(S(=O)(=O)/N=C(/NN)NNc2cccc(C(F)(F)F)n2)c(S)cc1Cl | -2% (inactive)
71 | O=C1C2C(C(=O)N1c1ccc(OCc3ccccc3)cc1)C1c3ccccc3C2C2CCCCN21 (stereo not given) | -12% (inactive)
72 | Nc1ccccc1CC(O)C(=O)O (stereo not given) | 13% (inactive)
73 | O=C(O)C1CCCCC1c1c2ccc(=O)c(O)c-2oc2c(O)c(O)ccc12 (stereo not given) | 23% (inactive)
74 | Cc1ccc2ccc(O)cc2c1 | -9% (inactive)
75 | O=C1C(=O)c2ccccc2C=C1[N+](=O)[O-] | 9% (inactive)
76 | COC(=O)c1ccc(NCC2=CC(=O)C=CC2=O)cc1O | 78% (active)
77 | C(CCSC1=NCCN1)CSC1=NCCN1 (tested in a mixture with another compound) | 29% (inactive)
78 | N#Cc1c(N)[nH]c2ccc(Sc3ccccc3)cc12 | 12% (inactive)
79 | CCNc1nnc(CSc2nc(-c3ccccc3)c(-c3ccccc3)[nH]2)s1 | 5% (inactive)
80 | CC[C@@]1(O)C(=O)OCc2c1cc1n(c2=O)Cc2cc3c(N)cccc3nc2-1 | 25% (inactive)
